Each structure is given as a SMILES string. The panel holds about 83,000 compounds, 20% with a hit somewhere; the sample as a whole holds those more often.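 Compound tested at a single concentration for 48 hours in 96-well plates; a percent growth value below 10 was scored as active.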 Values without a mark were called inactive. The source made the active and inactive calls.

The values that follow come from PubChem BioAssay (NCI).

What all share (experiment): NCI-60 one-dose screen, 48 h (100 = growth as untreated, 0 = no growth, -100 = all killed)
Holding throughout (settings): 10 µM unless noted

For experiment [1], the system named is SR leukemia.
In experiment [2] the test system is RPMI-8226 leukemia.
The subject of experiment [3] is OVCAR-8 ovarian.
The test system of experiment [4] is OVCAR-5 ovarian.
For experiment [5], the system named is OVCAR-4 ovarian.
Experiment [6] concerns SK-OV-3 ovarian.
The test system of experiment [7] is IGROV1 ovarian.
In experiment [8] the test system is OVCAR-3 ovarian.
The test system of experiment [9] is HS 578T breast.
The subject of experiment [10] is NCI/ADR-RES ovarian.

`O=S(=O)(NCCNc1nccc(-c2c(-c3ccc(F)c(O)c3)nc3occn23)n1)c1ccccc1`: the growth in experiment [1] was 20.2%; in experiment [2], 33.7%; in experiment [3], 53.7%; in experiment [4] it was 101%; in experiment [5], 85.8%; in experiment [6], 68.6%. Besides, the growth was 43.9% in experiment [7], 77.1% in [8], 54.4% in experiment [9] and 109% in experiment [10].

On to `O=C(NCCN1CCOCC1)OCc1nc2nc(Cl)nc(N3CCOCC3)c2[nH]1`, for which the growth in experiment [1] is -0.969% (active); in experiment [2] it was 8.39% (active); in [3], 7.4% (active); in experiment [4], 93.3%; in experiment [5] it was 45.7%; in [6], 30.7%. Also, the growth in [7] was 17.6%; in experiment [8], -2.86% (active); in [9], 14.3%; in experiment [10] it was 6.61% (active).

`N#CSCC1CC(O)(c2ccccc2)C(c2ccccc2)C(c2ccc(F)cc2)O1` (stereo unspecified): the growth in experiment [1] was -3.15% (active); in experiment [2], 12.4%; in experiment [3] it was 44.6%; in [4], 51.3%; in experiment [5], 15.8%; in experiment [6], 80.2%. The growth was 17.1% in [7], -84.2% (active) in experiment [8] and -11.2% (active) in experiment [9].

With `COc1ccc(C(=O)c2cc3c(N)c(C(=O)Nc4cccc(OC)c4)sc3nc2C)cc1`, the growth was -2.44% (active) in experiment [1]; 15.2% in experiment [2]; 15% in [3]; 46.8% in [4]; 49.5% in experiment [5]; 36.5% in experiment [6]. For the same compound, the growth in experiment [7] is 37.6%; in [8], 1.93% (active); in experiment [9], 24.6%.

In the case of `CC(=O)c1c[nH]c2ccc(-c3ccnc(Nc4ccc(NC(=O)c5cccc(F)c5)c(CN5CCOCC5)c4)n3)cc12`, the growth was 4.05% (active) in experiment [1]; -25.9% (active) in experiment [2]; 8.7% (active) in experiment [3]; -4.49% (active) in experiment [4]; -18.9% (active) in [5]; 17.8% in [6]. The growth in experiment [7] was 1.06% (active); in [8], -8.81% (active); in experiment [9], -20.1% (active); in experiment [10] it was 1.76% (active).

For the compound `CN1CCN(C(=O)OCc2nc3c(N4CCOCC4)nc(-c4ccccc4)nc3n2C)CC1`, the growth in [1] is 2.5% (active); in experiment [2], -28.7% (active); in experiment [3], 4.37% (active); in [4], -86.1% (active); in [5] it was -86.4% (active); in experiment [6] it was 61.5%. Moreover, the growth in experiment [7] was -96.3% (active); in [8], -81.9% (active); in experiment [9], -22% (active).

Consider `CC(C)NC(=O)N1C(=O)CCC1NNC(=O)c1ccc([N+](=O)[O-])cc1` (stereo unspecified), for which the growth in experiment [1] is 94.9%; in experiment [2], 110%; in experiment [3] it was 111%; in experiment [4], 103%; in experiment [5], 97.9%; in [6] it was 113%. For the same compound, the growth is 104% in experiment [7], 105% in experiment [8], 117% in experiment [9] and 95% in experiment [10].

As for `COc1cc2oc(-c3cccc(C(=O)Nc4ccc(Cl)cc4)c3)cc(=O)c2c(OC)c1OC`, the growth in experiment [1] is 8.67% (active); in [2], -18.3% (active); in experiment [3], 23.5%; in experiment [4] it was 57.5%; in experiment [5], 60.5%; in [6], 33.6%. Further, the growth is 25.5% in experiment [7], 43.1% in [8], 33% in experiment [9] and 26.2% in [10].

Take `COc1ccc(C(O)c2cc3c(N)c(C(=O)Nc4ccc(Br)cc4)sc3nc2C)cc1` (stereo unspecified): the growth in experiment [1] is -8% (active); in experiment [2] it was -4.62% (active); in [3] it was 30.6%; in experiment [4] it was 59%; in experiment [5], 42.9%; in experiment [6], 27.7%. Moreover, the growth in [7] is 43.6%; in [8], -34.9% (active); in experiment [9], 3.84% (active).

With `COc1cc(C2CC(c3cccc(Nc4ccncc4)c3)=NN2c2ccccc2)cc(OC)c1OC` (stereo unspecified), the growth is 2.93% (active) in experiment [1]; 7.32% (active) in experiment [2]; 66.6% in experiment [3]; 89.3% in experiment [4]; 41.2% in [5]; 74% in experiment [6]. The growth in [7] was 55%; in [8], 56.2%; in experiment [9], 64.2%; in experiment [10], 66.3%.

As to `Cc1ccc(C2C3CC4CCCCC4N3[C@@]3(C(=O)Nc4cc(Cl)ccc43)C2C(=O)c2nc3ccccc3[nH]2)cc1` (stereo partly specified), the growth in experiment [1] was 21.2%; in experiment [2], 9.27% (active); in experiment [3], 56.7%; in experiment [4] it was 49%; in experiment [5], 30.6%; in experiment [6], 77.6%. The growth in experiment [7] is 26.4%; in experiment [8], 33.4%; in experiment [9] it was 61%; in experiment [10], 41.7%.

Take `Nc1c(C(=O)Nc2ccc(Cl)cc2)cc(-c2nc3ccccc3s2)c(=O)n1NS(=O)(=O)c1ccc(Cl)cc1`: the growth in [1] was 95.2%; in experiment [2], 92.6%; in [3], 100%; in experiment [4] it was 101%; in experiment [5], 94.4%; in [6] it was 101%. Further, the growth was 97.4% in experiment [7], 105% in experiment [8], 98.4% in [9] and 105% in experiment [10].

Consider `FC(F)(F)c1cccc(Nc2ccccc2)c1`, for which the growth in experiment [1] was 88.2%; in experiment [2], 104%; in experiment [3], 101%; in experiment [4], 95.4%; in experiment [5], 108%; in experiment [6], 119%. Also, the growth in experiment [7] is 102%; in experiment [8], 118%; in experiment [9] it was 105%; in experiment [10], 96.2%.

For `O=C1CCC(NC(=S)Nc2ccccc2)N1` (stereo unspecified), the growth in experiment [1] was 93.8%; in experiment [2] it was 101%; in experiment [3], 107%; in experiment [4], 111%; in experiment [5] it was 107%; in experiment [6], 117%. For the same compound, the growth in [7] is 102%; in experiment [8], 106%; in [9] it was 105%; in [10], 96.9%.
